Test results as given in ChEMBL document CHEMBL1961873, “Compounds: GSK PKIS; Assays: Nanosyn kinase panel” (2012).

Assays:
[1] = biological target: RAC-alpha serine/threonine-protein kinase (Homo sapiens) (UniProt P31749); conditions: at 0.1 µM
[2] = biological target: RAC-alpha serine/threonine-protein kinase (Homo sapiens) (UniProt P31749); conditions: at 1 µM
[3] = biological target: RAC-beta serine/threonine-protein kinase (Homo sapiens) (UniProt P31751); conditions: at 0.1 µM
[4] = biological target: RAC-beta serine/threonine-protein kinase (Homo sapiens) (UniProt P31751); conditions: at 1 µM
[5] = biological target: RAC-gamma serine/threonine-protein kinase (Homo sapiens) (UniProt Q9Y243); conditions: at 0.1 µM
[6] = biological target: RAC-gamma serine/threonine-protein kinase (Homo sapiens) (UniProt Q9Y243); conditions: at 1 µM
[7] = biological target: G protein-coupled receptor kinase 6 (Homo sapiens) (UniProt P43250); conditions: at 0.1 µM
[8] = biological target: G protein-coupled receptor kinase 6 (Homo sapiens) (UniProt P43250); conditions: at 1 µM
[9] = biological target: T1, Rhodopsin kinase GRK7 (Homo sapiens) (UniProt Q8WTQ7); conditions: at 0.1 µM
T1 sequence (whole entry): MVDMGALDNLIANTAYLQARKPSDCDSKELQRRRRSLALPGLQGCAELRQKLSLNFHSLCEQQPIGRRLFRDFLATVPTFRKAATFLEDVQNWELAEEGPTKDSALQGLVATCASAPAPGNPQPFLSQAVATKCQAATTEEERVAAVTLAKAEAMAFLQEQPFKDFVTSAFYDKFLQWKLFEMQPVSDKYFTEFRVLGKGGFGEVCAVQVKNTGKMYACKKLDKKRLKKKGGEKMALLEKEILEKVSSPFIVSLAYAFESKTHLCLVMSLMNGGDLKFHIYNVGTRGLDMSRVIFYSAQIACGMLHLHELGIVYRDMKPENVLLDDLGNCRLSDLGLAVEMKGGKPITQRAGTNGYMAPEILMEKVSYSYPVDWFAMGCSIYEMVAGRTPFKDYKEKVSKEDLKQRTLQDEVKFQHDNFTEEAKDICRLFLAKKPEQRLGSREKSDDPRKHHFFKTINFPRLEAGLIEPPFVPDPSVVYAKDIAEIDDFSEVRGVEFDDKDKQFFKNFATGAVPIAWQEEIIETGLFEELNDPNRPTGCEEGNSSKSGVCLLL

[10] = biological target: T1, Rhodopsin kinase GRK7 (Homo sapiens); conditions: at 1 µM

Sequence of RAC-beta serine/threonine-protein kinase (Homo sapiens) (P31751 whole entry): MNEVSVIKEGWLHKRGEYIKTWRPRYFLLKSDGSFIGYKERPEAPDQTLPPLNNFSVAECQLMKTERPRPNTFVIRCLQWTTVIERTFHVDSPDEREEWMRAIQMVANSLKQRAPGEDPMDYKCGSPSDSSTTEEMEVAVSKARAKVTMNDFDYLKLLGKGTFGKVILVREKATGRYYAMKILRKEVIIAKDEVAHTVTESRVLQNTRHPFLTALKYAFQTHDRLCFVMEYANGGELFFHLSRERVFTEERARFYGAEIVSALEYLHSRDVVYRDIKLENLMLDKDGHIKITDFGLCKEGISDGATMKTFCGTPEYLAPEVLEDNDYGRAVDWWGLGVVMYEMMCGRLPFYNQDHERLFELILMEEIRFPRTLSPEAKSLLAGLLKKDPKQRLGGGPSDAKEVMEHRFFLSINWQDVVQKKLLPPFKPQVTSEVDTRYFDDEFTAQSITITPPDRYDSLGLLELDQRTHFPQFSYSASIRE
Sequence of RAC-alpha serine/threonine-protein kinase (Homo sapiens) (P31749 whole entry): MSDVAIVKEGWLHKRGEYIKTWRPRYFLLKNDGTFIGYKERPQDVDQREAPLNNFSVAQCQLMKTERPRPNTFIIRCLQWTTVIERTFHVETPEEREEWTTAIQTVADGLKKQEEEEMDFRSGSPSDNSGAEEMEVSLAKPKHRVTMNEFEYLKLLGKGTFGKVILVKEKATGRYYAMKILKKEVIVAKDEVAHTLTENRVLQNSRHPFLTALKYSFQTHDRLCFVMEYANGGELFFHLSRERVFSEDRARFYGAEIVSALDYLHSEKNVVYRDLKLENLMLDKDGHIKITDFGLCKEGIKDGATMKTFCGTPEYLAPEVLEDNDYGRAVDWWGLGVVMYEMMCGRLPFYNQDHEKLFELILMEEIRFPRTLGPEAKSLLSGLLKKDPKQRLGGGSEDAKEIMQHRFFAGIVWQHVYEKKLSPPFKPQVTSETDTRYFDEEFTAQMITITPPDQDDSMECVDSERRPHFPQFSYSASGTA
Sequence of RAC-gamma serine/threonine-protein kinase (Homo sapiens) (Q9Y243 whole entry): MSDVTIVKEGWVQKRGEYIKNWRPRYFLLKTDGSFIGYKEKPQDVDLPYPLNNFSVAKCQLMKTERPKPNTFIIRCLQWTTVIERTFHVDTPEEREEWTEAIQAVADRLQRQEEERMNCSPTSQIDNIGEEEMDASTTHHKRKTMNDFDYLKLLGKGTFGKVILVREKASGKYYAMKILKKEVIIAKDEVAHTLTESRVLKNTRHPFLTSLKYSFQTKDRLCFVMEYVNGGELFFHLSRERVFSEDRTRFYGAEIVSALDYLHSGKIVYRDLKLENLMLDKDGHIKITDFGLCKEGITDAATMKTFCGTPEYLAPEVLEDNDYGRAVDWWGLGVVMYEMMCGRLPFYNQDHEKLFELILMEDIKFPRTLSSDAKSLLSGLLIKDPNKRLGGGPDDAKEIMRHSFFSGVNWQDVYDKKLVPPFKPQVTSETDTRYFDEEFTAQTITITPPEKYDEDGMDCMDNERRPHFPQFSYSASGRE
Sequence of G protein-coupled receptor kinase 6 (Homo sapiens) (P43250 whole entry, looked up): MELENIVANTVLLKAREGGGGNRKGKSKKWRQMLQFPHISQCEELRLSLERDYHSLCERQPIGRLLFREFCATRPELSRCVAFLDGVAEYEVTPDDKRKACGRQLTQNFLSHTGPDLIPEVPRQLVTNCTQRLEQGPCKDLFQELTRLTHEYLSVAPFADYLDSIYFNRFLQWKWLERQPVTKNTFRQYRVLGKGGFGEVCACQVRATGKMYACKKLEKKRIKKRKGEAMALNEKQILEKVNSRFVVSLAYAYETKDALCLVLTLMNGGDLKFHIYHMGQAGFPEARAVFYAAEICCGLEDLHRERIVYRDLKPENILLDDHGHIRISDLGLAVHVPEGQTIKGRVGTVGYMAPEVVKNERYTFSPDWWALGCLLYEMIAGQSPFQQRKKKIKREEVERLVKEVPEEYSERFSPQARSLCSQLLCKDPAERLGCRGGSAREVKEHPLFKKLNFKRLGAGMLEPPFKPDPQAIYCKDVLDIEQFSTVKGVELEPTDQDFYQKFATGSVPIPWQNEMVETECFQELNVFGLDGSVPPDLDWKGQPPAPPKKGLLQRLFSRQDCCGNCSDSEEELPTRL

SMILES | inhibition [1] | inhibition [2] | inhibition [3] | inhibition [4] | inhibition [5] | inhibition [6] | inhibition [7] | inhibition [8] | inhibition [9] | inhibition [10]
COC(=O)Nc1nc2ccc(Oc3ccc(NC(=O)Nc4cccc(Cl)c4)cc3)cc2[nH]1 | -0.35% | -0.4% | -0.4% | 0.5% | -0.34% | 1.86% | -1.85% | 0.02% | 3.03% | 16.8%
COc1cc(N2CCN(C(C)C)CC2)ccc1Nc1nc(Nc2ccc(F)cc2C(N)=O)c2cc[nH]c2n1 | 0.91% | 2.86% | 1.62% | 3.68% | 1.62% | 4.8% | 3.9% | 14.3% | 5.3% | 10.1%
Nc1nc(-c2ccc(F)cc2)c(-c2ccc3ncccc3n2)s1 | 0.67% | 1.34% | 2.24% | 2.19% | 5.53% | 1.9% | 5.89% | 5.57% | 6.78% | 7.94%
CCNC(=O)O[C@H]1CN[C@H](C#Cc2cc3ncnc(Nc4ccc(OCc5cccc(F)c5)c(Cl)c4)c3s2)C1 | 1.21% | 0.9% | 3.39% | 2.59% | 1.29% | 1.95% | 2.11% | 4.14% | 2.34% | 2.31%
Nc1nc(-c2cccc(Cl)c2)c(-c2ccc3ncccc3n2)s1 | -0.22% | 0.39% | 1.97% | 2.05% | 1.92% | 0.68% | 10.4% | 15.4% | 7.84% | 13.8%
CN1CCC(n2cnc(-c3ccc(F)cc3)c2-c2ccnc(N)n2)CC1 | 0.24% | 0.29% | 0.39% | 0.66% | 2.57% | 2.05% | 1.6% | 2.25% | 3.11% | 5.7%
COc1cc(/C=N/Nc2ncnc3[nH]ncc23)ccc1O | 0.87% | 0.81% | 1.01% | 0.76% | 1.65% | 0.92% | 4.89% | 5.42% | 2.24% | 5.07%
COc1cc(Nc2nccc(Nc3ccc4c(C)n[nH]c4c3)n2)cc(OC)c1OC | 0.02% | 1.09% | 0.52% | 1.19% | 0.72% | 1.18% | -0.47% | -4.13% | 1.14% | -1.95%
Fc1cccc(COc2ccc(Nc3ncnc4sc(-c5ccco5)cc34)cc2Cl)c1 | 0.99% | 0.75% | 0.95% | 1.84% | 0.12% | 50.3% | 2.57% | 11.6% | 11.4% | 43.4%
CCN(CC)S(=O)(=O)c1ccc(OC)c(Nc2ncc(-c3ccccc3)o2)c1 | 0.87% | -0.4% | 0.37% | 0.18% | 2.3% | -1.03% | 1.87% | -0.46% | 3.17% | -3.96%
CCOc1ccc2c(-c3ccnc(Nc4cccc(C(F)(F)F)c4)n3)cnn2n1 | 0.26% | 0.31% | 0.57% | 1.35% | -0.38% | 4.77% | -2.91% | -2.59% | 3.77% | 0.86%
c1ccc(COc2ccc(Nc3ncnc4ccc(-c5ccco5)cc34)cc2)cc1 | 0.02% | 0.01% | -0.87% | 0.43% | 0.39% | 2.23% | -0.04% | 4.75% | 5.57% | 5.11%
COc1cc2c(cc1Nc1nc(Nc3ccsc3C(N)=O)c3cc[nH]c3n1)N(C(=O)CN(C)C)CCC2(C)C | 1.26% | 0.48% | 2.13% | 2.14% | 0.83% | 2.54% | 49.5% | 87.2% | 34.2% | 63.2%
CCc1nn2ncccc2c1-c1ccnc(NC2CC2)n1 | 0.3% | 0.03% | -0.16% | 0.84% | 0.81% | 0.1% | 3.01% | 4.64% | 3.97% | 1.72%
Cc1ccc2c(-c3ccnc(Nc4ccccc4)n3)c(-c3ccc(F)cc3)nn2n1 | 0.59% | 0.99% | 2.02% | 1.95% | 1.53% | 1.01% | 0.38% | -3.54% | 1.12% | -6.29%
O=C(O[C@H]1CN[C@H](C#Cc2cc3ncnc(Nc4ccc(Cc5ccccc5)cc4)c3s2)C1)N1CCOCC1 | -0.07% | 1.54% | 0.98% | 1.79% | 0.38% | 1.99% | -0.99% | 1.46% | 5.43% | 0.52%
Fc1ccc(-c2nn3ccccc3c2-c2ccncc2)cc1 | 0.06% | 1.28% | 0.35% | 1.43% | 1.01% | 4.38% | 0.75% | -0.76% | 0.65% | 3.13%

SMILES | inhibition [1] | inhibition [2] | inhibition [3] | inhibition [4] | inhibition [5] | inhibition [6] | inhibition [7] | inhibition [8] | inhibition [9] | inhibition [10]
COc1ccc2c(-c3ccnc(Nc4cccc(OC(F)(F)F)c4)n3)cnn2n1 | 0.95% | 0.97% | 2.41% | 1.51% | 1.3% | 1.57% | 4.64% | 5.84% | 5.16% | 4.9%
Fc1ccc(-c2cc(-c3c[nH]nc3-c3ccccn3)ccn2)cc1 | 0.11% | 0.95% | 1.68% | 2.45% | 0.98% | 1.5% | 7.85% | 15.7% | 3.52% | 13.4%
COc1cccc(-c2c[nH]c3c(N/N=C/c4ccncc4)ncnc23)c1 | 1.29% | 0.32% | 1.22% | -0.06% | 1.48% | -0.22% | -1.66% | -7.11% | 0.28% | -6.92%
c1cc(-c2cnn3nc(N4CCOCC4)ccc23)nc(NC2CC2)n1 | 0.69% | 1.04% | 3.2% | 2.75% | 1.36% | 1.78% | 0.85% | 1.72% | 3.91% | 6.6%
c1ccc(-c2nc3n(c2-c2ccc4c(c2)OCO4)CCC3)nc1 | 0.15% | 0.19% | 0.67% | 0.83% | 0.55% | 0.06% | 3.19% | 2.38% | 1.13% | 3.19%
NS(=O)(=O)c1ccc(Nc2ncc(-c3ccccc3)o2)cc1 | 0.78% | 0.93% | 2.08% | 1.95% | 0.97% | 1.49% | 4.73% | 3.06% | 2.42% | 2.99%
CCn1c(-c2nonc2N)nc2c(C#CC(C)(C)O)ncc(OC3CCNCC3)c21 | 70.1% | 92.8% | 85.2% | 95.5% | 74.7% | 94.2% | 4.09% | 7.13% | 7.74% | 17%
CCCN(CCS(C)(=O)=O)Cc1ccc(-c2ccc3ncnc(Nc4ccc(OCc5cccc(F)c5)c(Cl)c4)c3c2)o1 | 0.19% | 0.93% | 1.03% | 0.88% | 0.64% | 0.93% | 5.12% | 1.91% | -0.29% | 0.79%
COc1ccc(-c2nn3ncccc3c2-c2ccnc(Nc3ccc4c(c3)OCCO4)n2)cc1 | -0.35% | -0.09% | -0.91% | -0.18% | 0.24% | 2.32% | -1.91% | -1.49% | 4.16% | 2.81%
CC(=O)NCc1cccc(C#Cc2cncnc2Nc2ccc(OCc3cccc(F)c3)c(Cl)c2)c1 | -0.84% | -1.16% | -0.39% | 0.71% | 0.73% | 0.47% | 1.84% | 3.06% | -1.42% | 7.96%
COc1ccc(CNC(=O)c2ccc(-c3cc(-c4nnc(C)o4)ccc3C)cc2)cc1 | 0.11% | 0.4% | 0.92% | 1.2% | 0.06% | 0.12% | 6.21% | 16.4% | 2.86% | 10.6%
N#Cc1c(NC(=O)CN2CCOCC2)sc2c1CCCC2 | 1.2% | 1.08% | 1.56% | 1% | 1.61% | 2.91% | 2.71% | 4.14% | 3.28% | 4.91%
COc1ccc(-c2cc(-c3c[nH]nc3-c3ccccn3)ccn2)cc1 | 0.93% | 1.5% | 2.54% | 1.95% | 1.66% | 1.52% | 8.13% | 8.91% | 3.59% | 6.26%
CC1=C(C(=O)Nc2cc(Cl)c3[nH]ncc3c2)C(c2ccc(C(F)(F)F)cc2)CC(=O)N1 (stereo not given) | 0.52% | 5.71% | 1.33% | 3.66% | 2.98% | 22.1% | 4.52% | 13.4% | 3.32% | 16.4%
CC(C)COC(=O)c1ccc2c(c1)/C(=C/Nc1ccc(S(N)(=O)=O)cc1)C(=O)N2 | 1.6% | 2.22% | 0.67% | 1.73% | 1.5% | 6.82% | 1.33% | 10.1% | -4.26% | 9.41%
CCn1cc(-c2ccnc3[nH]ccc23)c(-c2cccc(NC(=O)Nc3ccc(OCc4ccccc4)cc3)c2)n1 | 1.5% | 1.68% | 1.8% | 3.99% | 0.23% | 2.59% | -2.36% | 0.99% | 3.4% | -2.29%
